Results from PubChem BioAssay (Tox21).
Results filed as inconclusive are left out. A call without a number means that no potency is given here. A number with no mark means an inactive call. Activity calls are given as the source filed them. The call rests on the fitted dose curve; in most records, active means well fitted cell-killing curve with a large enough effect in the repeat runs; inconclusive means weak or mixed curves, or effect the other way; inactive means no such curve, though single readings can be large or run the other way.

Assay: qHTS assay to identify small molecule antagonists of the sonic hedgehog signaling (Shh) pathway - cell viability counter screen (AID 1259367); further: nearly all actives have a fitted effect of over 55% in size
Conditions: NIH/3T3 Gli1-Luc viability, CellTiter-Fluor, 24 h; series mostly up to 92.4 µM
Summary of the method: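 Cells: 3T3 Gli1-Luc, 2,000/well, 4 hr pre-incubation. Compounds in DMSO, then conditioned medium. Incubation 24 hr, 37C, 5% CO2. CellTiter-Fluor at 23 hr, 1 hr, fluorescence.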

SMILES	Potency	viability change, negative = cytotoxic
CN1Cc2cc(C(=O)N3CCC(C4CCNCC4)CC3)ccc2NC(CC(=O)O)C1=O (configuration not stated)	inactive	
CC(=O)NO	inactive	
CC(=O)[O][Al][O]C(C)=O	inactive	
Cc1nn(C)c(Oc2ccccc2)c1/C=N/OCc1ccc(C(=O)OC(C)(C)C)cc1	inactive	
O=C1OC(CN2CCOCC2)CN1/N=C/c1ccc([N+](=O)[O-])o1 (configuration not stated)	inactive	
COCCCN1CCC(NC(=O)c2cc(Cl)c(N)c3c2OCC3)CC1	inactive	
C1CCCNCCC1	inactive	
CCC(Cl)CCC(Cl)C(Cl)CC(Cl)C(Cl)C(Cl)CCl (configuration not stated)	inactive	
CCCCC(CC)COC(=O)COc1ccc(Cl)cc1Cl (configuration not stated)	inactive	
CCC(C)O (configuration not stated)	inactive	
C[C@@H](c1ncncc1F)C(O)(Cn1cncn1)c1ccc(F)cc1F (some centres not stated)	inactive	
CC(C)(C)OCC1CO1 (configuration not stated)	inactive	
C[Si](C)(CCCN)O[Si](C)(C)CCCN	inactive	
O=C1OC(=O)C2C3C=CC(C3)C12 (configuration not stated)	inactive	
CC(C)(C)Cl	inactive	
Cc1ccc(C(C)OC(=O)C2(C)CCC(C(=O)O)C2(C)C)cc1 (configuration not stated)	inactive	

SMILES	Potency	viability change, negative = cytotoxic
CC(CSC(=O)c1ccccc1)C(=O)N1C[C@@H](Sc2ccccc2)C[C@H]1C(=O)O (some centres not stated)		1.29% [at 19 µM]
O=C(NCCO[N+](=O)[O-])c1cccnc1	inactive	
CN(C)CCN(Cc1ccsc1)c1ccccn1	inactive	
Nc1cc(C(=O)O)c(O)c(S(=O)(=O)O)c1	inactive	
O=S(c1cc(Cl)cc(Cl)c1O)c1cc(Cl)cc(Cl)c1O	inactive	
COC(=O)c1ccc(I)cc1S(=O)(=O)NC(=O)Nc1nc(C)nc(OC)n1	inactive	
C[C@H]1C[C@H]2[C@@H]3CCC4=CC(=O)C=C[C@]4(C)[C@@]3(Cl)[C@@H](O)C[C@]2(C)[C@@]1(O)C(=O)CO	inactive	
CC(C)Nc1ccc(NC(C)C)c2c1C(=O)c1ccccc1C2=O	inactive	
CC(C)OC(=O)C(C)N(C(=O)c1ccccc1)c1ccc(F)c(Cl)c1 (configuration not stated)	inactive	
CC(C)(CO)[N+](=O)[O-]	inactive	
COc1ccc(C(=O)N2CCN(CC(=O)N3CCOCC3)CC2)cc1	inactive	
O=C(O)c1ccccc1Cl	inactive	
CCCCc1ncc(/C=C(\Cc2cccs2)C(=O)O)n1Cc1ccc(C(=O)O)cc1	inactive	
CC1(c2ccccc2)OC(C(=O)O)=CC1=O (configuration not stated)	inactive	
NC(N)=NCCC[C@H](N)C(=O)O		1.21% [at 8.39 µM]
CC/C=C\CCOC(=O)CC	inactive	
